Laboratory results taken from PubChem BioAssay AID1159580 (chemical genetic matrix, 2015).
Out of some 5,500 compounds screened, about 2,000 (36%) were called active. Another 18% or so got no clear call; they are omitted. Cut-off read from the data, not from the text of the source: active = normalized growth mostly below about 0.91 (no sharp cut-off); inconclusive = no clear call, values can overlap the other calls; inactive = mostly above about 0.92. This is one part of the list.

Experiment: chemical genetic growth profiling, strain panel (AID 1159580);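 note: tested at 20 µM; growth read once vehicle control cultures reached saturation at 30 °C; 1 = growth at the plate median or of vehicle wells; lower values mean less growth of the strain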
Details: S. cerevisiae deletion strains, growth OD
[1] = locus YDR150W, strain NUM1, hits give low values
[2] = locus YMR307W, strain GAS1, hits give low values

Measured: normalized growth

COc1ccc([C@H]2Oc3c(I)c(OC)cc(OC)c3C[C@@H]2O)cc1OC
inactive: locus YAL021C, strain ccr4, hits give low values 1.01 | locus YAL026C, strain drs2, hits give low values 1.01 | locus YAL030W, strain snc1, hits give low values 1.01 | locus YBL061C, strain skt5, hits give low values 1.01 | locus YBR009C, strain hhf1, hits give low values 1.01 | locus YBR021W, strain FUR4, hits give low values 1 | locus YBR023C, strain chs3, hits give low values 1.01 | locus YBR171W, strain sec66, hits give low values 1.01 | locus YBR229C, strain ROT2, hits give low values 1 | locus YBR231C, strain swc5, hits give low values 1.01 | locus YBR279W, strain paf1, hits give low values 1.03 | locus YCL011C, strain gbp2, hits give low values 1.02 | locus YCL016C, strain dcc1, hits give low values 1.02 | locus YCL029C, strain bik1, hits give low values 1.03 | locus YCL061C, strain MRC1, hits give low values 1.02 | locus YCL069W, strain vba3, hits give low values 1.02 | locus YCR088W, strain abp1, hits give low values 1.01 | locus YDL005C, strain med2, hits give low values 1.01 | locus YDL035C, strain GPR1, hits give low values 1.07 | locus YDL040C, strain nat1, hits give low values 1.01 | locus YDL074C, strain BRE1, hits give low values 1.1 | locus YDL101C, strain DUN1, hits give low values 1 | locus YDL134C, strain PPH21, hits give low values 1.03 | locus YDL185W, strain tfp1, hits give low values 1.03 | locus YDL192W, strain arf1, hits give low values 1.04 | locus YDR001C, strain nth1, hits give low values 1.02 | locus YDR069C, strain doa4, hits give low values 1.01 | locus YDR101C, strain arx1, hits give low values 1.04 | locus YDR137W, strain rgp1, hits give low values 0.982 | [1] 1.02 | locus YDR159W, strain sac3, hits give low values 0.98 | locus YDR162C, strain NBP2, hits give low values 1.04 | locus YDR195W, strain ref2 1.01 | locus YDR297W, strain sur2, hits give low values 1.01 | locus YDR318W, strain mcm21, hits give low values 1.02 | locus YDR334W, strain swr1, hits give low values 1.02 | locus YDR335W, strain msn5, hits give low values 1.01 | locus YDR388W, hits give low values 1.02 | locus YDR392W, strain spt3, hits give low values 0.895 | locus YDR502C, strain sam2, hits give low values 1.02 | locus YEL003W, strain gim4, hits give low values 1.01 | locus YEL037C, strain rad23, hits give low values 1.01 | locus YEL061C, strain CIN8 (second series), hits give low values 1.02 | locus YER015W, strain faa2, hits give low values 1.02 | locus YER016W, strain bim1, hits give low values 1 | locus YER110C, hits give low values 1 | locus YER111C, strain swi4, hits give low values 1.01 | locus YER155C, strain BEM2 (second series), hits give low values 1 | locus YER155C, strain BEM2, hits give low values 0.996 | locus YER167W, strain BCK2, hits give low values 1.01 | locus YFR010W, strain ubp6, hits give low values 1.01 | locus YGL078C, strain dbp3, hits give low values 0.999 | locus YGL086W, strain mad1, hits give low values 0.997 | locus YGL167C, strain pmr1, hits give low values 1.01 | locus YGL173C, strain kem1, hits give low values 1.01 | locus YGL227W, strain vid30, hits give low values 1.02 | locus YGL240W, strain doc1, hits give low values 1.01 | locus YGL248W, strain PDE1, hits give low values 1.04 | locus YGL253W, strain hxk2, hits give low values 1.01 | locus YGR135W, strain pre9, hits give low values 1.03 | locus YGR252W, strain gcn5, hits give low values 1.06 | locus YHR013C, strain ard1, hits give low values 1.02 | locus YHR027C, strain rpn1, hits give low values 1.01 | locus YHR030C, strain SLT2, hits give low values 1 | locus YHR079C, strain IRE1 (second series), hits give low values 1.01 | locus YHR094C, strain hxt1, hits give low values 1.01 | locus YHR129C, strain ARP1, hits give low values 1.03 | locus YHR142W, strain chs7, hits give low values 1.03 | locus YHR200W, strain rpn10, hits give low values 1.07 | locus YIL066C, strain RNR3, hits give low values 1.02 | locus YIL073C, strain SPO22, hits give low values 1.08 | locus YIL125W, strain kgd1, hits give low values 1.03 | locus YIR030C, strain dcg1, hits give low values 1.03 | locus YJL092W, strain hpr5, hits give low values 1.01 | locus YJL095W, strain BCK1 (second series), hits give low values 1.02 | locus YJL095W, strain BCK1, hits give low values 1.05 | locus YJL115W, strain asf1, hits give low values 1.02 | locus YJL129C, strain trk1, hits give low values 1.02 | locus YJL134W, strain LCB3, hits give low values 1 | locus YJL154C, strain vps35, hits give low values 1.01 | locus YJL164C, strain tpk1, hits give low values 1.01 | locus YJL166W, strain qcr8, hits give low values 1.01 | locus YJL168C, strain set2, hits give low values 1.02 | locus YJL187C, strain SWE1 (second series), hits give low values 1 | locus YJL187C, strain SWE1, hits give low values 1.01 | locus YJR075W, strain HOC1, hits give low values 1.03 | locus YKL009W, strain mrt4, hits give low values 0.912 | locus YKL068W, hits give low values 0.976 | locus YKL085W, strain MDH1 (second series), hits give low values 0.971 | locus YKL085W, strain MDH1, hits give low values 0.971 | locus YKL160W, strain elf1, hits give low values 1.02 | locus YKR001C, strain vps1, hits give low values 1.06 | locus YKR026C, strain gcn3, hits give low values 1 | locus YKR091W, strain srl3, hits give low values 1.01 | locus YLL001W, strain dnm1, hits give low values 1.02 | locus YLL026W, hits give low values 1 | locus YLL041C, strain sdh2, hits give low values 1.01 | locus YLR027C, strain aat2, hits give low values 1.01 | locus YLR039C, strain RIC1, hits give low values 1.2 | locus YLR058C, strain SHM2, hits give low values 1.02 | locus YLR102C, strain apc9, hits give low values 1.01 | locus YLR221C, strain rsa3, hits give low values 1.02 | locus YLR258W, strain gsy2, hits give low values 1 | locus YLR262C, strain YPT6 (second series), hits give low values 1.01 | locus YLR268W, strain sec22, hits give low values 1.05 | locus YLR320W, strain mms22, hits give low values 1.03 | locus YLR330W, strain CHS5, hits give low values 1.02 | locus YLR342W, strain FKS1 (second series), hits give low values 1.06 | locus YLR342W, strain FKS1, hits give low values 1.01 | locus YLR357W, strain rsc2, hits give low values 1.03 | locus YLR370C, strain arc18, hits give low values 1.01 | locus YLR371W, strain rom2, hits give low values 1.05 | locus YLR384C, strain iki3, hits give low values 1.01 | locus YLR418C, strain cdc73, hits give low values 1.05 | locus YML016C, strain PPZ1, hits give low values 1.01 | locus YML032C, strain rad52, hits give low values 1.03 | locus YML120C, strain ndi1, hits give low values 1.01 | locus YML124C, strain tub3, hits give low values 1.02 | locus YMR058W, strain fet3, hits give low values 1.01 | locus YMR078C, strain ctf18, hits give low values 1.01 | locus YMR125W, strain sto1, hits give low values 1.03 | locus YMR129W, hits give low values 1.01 | locus YMR205C, strain PFK2, hits give low values 1.01 | locus YMR223W, strain ubp8, hits give low values 1.06 | locus YMR231W, strain pep5, hits give low values 1 | locus YMR263W, strain SAP30, hits give low values 1.04 | [2] 1.2 | locus YNL067W, strain RPL9B, hits give low values 1.02 | locus YNL071W, strain lat1, hits give low values 1.01 | locus YNL128W, strain TEP1, hits give low values 1.04 | locus YNL209W, strain ssb2, hits give low values 1.04 | locus YNL233W, strain BNI4, hits give low values 1.04 | locus YNL248C, strain rpa49, hits give low values 1.01 | locus YNL250W, strain rad50, hits give low values 0.961 | locus YNL271C, strain bni1, hits give low values 1.03 | locus YNL298W, strain CLA4, hits give low values 0.985 | locus YNL307C, strain MCK1, hits give low values 1.01 | locus YNL322C, strain KRE1 (second series), hits give low values 1.01 | locus YNR049C, strain mso1, hits give low values 1.01 | locus YNR052C, strain pop2, hits give low values 1.01 | locus YOL006C, strain TOP1, hits give low values 1.23 | locus YOL012C, strain htz1 0.906 | locus YOL147C, strain pex11, hits give low values 1.02 | locus YOR001W, strain rrp6, hits give low values 0.997 | locus YOR061W, strain CKA2, hits give low values 0.999 | locus YOR069W, strain VPS5, hits give low values 1.02 | locus YOR070C, strain gyp1, hits give low values 1.02 | locus YOR080W, strain dia2, hits give low values 1.01 | locus YOR083W, strain WHI5, hits give low values 1.03 | locus YOR106W, strain vam3, hits give low values 1.03 | locus YOR136W, strain idh2, hits give low values 1.02 | locus YOR144C, strain elg1, hits give low values 1.04 | locus YOR184W, strain ser1, hits give low values 1.08 | locus YOR265W, strain rbl2, hits give low values 1 | locus YOR270C, strain vph1, hits give low values 1.04 | locus YOR290C, strain snf2, hits give low values 1.01 | locus YOR316C, strain cot1, hits give low values 1.04 | locus YPL051W, strain arl3, hits give low values 0.993 | locus YPL055C, strain LGE1, hits give low values 1.12 | locus YPL078C, strain atp4, hits give low values 1.02 | locus YPL106C, strain sse1, hits give low values 1.01 | locus YPL240C, strain hsp82, hits give low values 1.01 | locus YPR119W, strain clb2, hits give low values 1.03 | locus YPR141C, strain kar3, hits give low values 1.02 | locus YPR163C, strain tif3, hits give low values 1.02 | locus YPR167C, strain met16, hits give low values 1.04 | strain wtn01, hits give low values 1.02

O=C1c2c(O)cc(O)cc2OC(c2ccc(O)c(O)c2)C1O (stereo not drawn)
inactive: locus YAL013W, strain DEP1, hits give low values 1.03 | locus YAL040C, strain CLN3, hits give low values 1.04 | locus YCL061C, strain MRC1 (second series), hits give low values 0.999 | [1] 0.987 | locus YDR363W, strain ESC2, hits give low values 1 | locus YER002W, strain NOP16, hits give low values 0.998 | [2] 1.01 | locus YNL175C, strain NOP13, hits give low values 0.99 | locus YNL197C, strain WHI3, hits give low values 0.977 | locus YNL224C, strain SQS1, hits give low values 0.993 | locus YOR083W, strain WHI5 (second series), hits give low values 0.991
